The source made the active and inactive calls. Unless noted, the rule behind the calls is not given here.
Assays:
[1] = anti-His antibody binders, primary screen, artefact control for SMM control protein annotation, biochemical, small-molecule microarray, 635 nm fluorescence (AID 1128); details: anti-His Alexa647 antibody binding, higher = more signal;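 note: score merges feature fluorescence with signal-to-noise for each printed compound spot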
[2] = test system: Human papillomavirus type 1a E7 protein (residues 1-88); experiment: HPV1a E7 small-molecule binders, primary screen, biochemical, small-molecule microarray, residues 1-88, 635 nm (AID 1129); details: small-molecule microarray binding, fluorescence 635 nm; higher = more signal
[3] = molecular target: Focal adhesion kinase 1 (Homo sapiens) (UniProt Q05397); experiment: small-molecule microarray binders of FAK, primary screen, biochemical, 635/667 nm fluorescence, BSA, DTT (AID 1130); details: PTK2 binding, 635 nm fluorescence, higher = more signal;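 note: composite of spot emission at 667 nm and signal to noise over triplicate slides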
Chain of Focal adhesion kinase 1 (Homo sapiens) (Q05397 whole entry, looked up): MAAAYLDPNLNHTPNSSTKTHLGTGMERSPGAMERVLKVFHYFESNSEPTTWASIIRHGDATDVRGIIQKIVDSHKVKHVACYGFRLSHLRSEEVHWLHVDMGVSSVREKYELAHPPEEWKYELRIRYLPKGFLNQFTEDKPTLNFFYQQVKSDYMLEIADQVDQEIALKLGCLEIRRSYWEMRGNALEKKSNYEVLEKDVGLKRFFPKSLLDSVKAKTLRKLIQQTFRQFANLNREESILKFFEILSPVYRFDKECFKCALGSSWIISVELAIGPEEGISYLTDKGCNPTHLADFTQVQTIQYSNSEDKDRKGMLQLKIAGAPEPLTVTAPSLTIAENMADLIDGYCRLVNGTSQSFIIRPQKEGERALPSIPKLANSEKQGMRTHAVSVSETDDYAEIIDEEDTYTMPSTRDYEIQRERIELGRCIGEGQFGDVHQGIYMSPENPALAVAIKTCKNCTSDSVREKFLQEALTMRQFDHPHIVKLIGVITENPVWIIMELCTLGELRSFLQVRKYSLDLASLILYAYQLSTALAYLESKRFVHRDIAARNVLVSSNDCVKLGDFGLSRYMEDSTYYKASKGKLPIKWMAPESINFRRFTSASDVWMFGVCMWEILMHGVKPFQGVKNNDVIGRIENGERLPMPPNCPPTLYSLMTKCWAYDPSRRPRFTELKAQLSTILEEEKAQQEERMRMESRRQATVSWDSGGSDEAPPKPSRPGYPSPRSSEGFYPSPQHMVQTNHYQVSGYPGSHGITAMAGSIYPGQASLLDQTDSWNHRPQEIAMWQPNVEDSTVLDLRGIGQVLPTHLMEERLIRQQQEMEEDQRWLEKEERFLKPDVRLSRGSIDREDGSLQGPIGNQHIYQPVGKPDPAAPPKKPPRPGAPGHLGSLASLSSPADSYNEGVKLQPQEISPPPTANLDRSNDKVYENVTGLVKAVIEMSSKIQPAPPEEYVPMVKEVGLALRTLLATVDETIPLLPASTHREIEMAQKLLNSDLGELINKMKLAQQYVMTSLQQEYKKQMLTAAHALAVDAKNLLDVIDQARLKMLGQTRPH

[4] = test system: Fibrinogen (Alexa647-labelled); experiment: fibrinogen binders on compound microarrays, profiling panel, artefact control for SMM control-protein annotation, biochemical, small-molecule microarray, 635/667 nm fluorescence (AID 1131); details: fibrinogen-A647 binding fluorescence, higher = more signal;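 note: z-score merges 667 nm fluorescence with per-spot signal-to-noise over triplicate slides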
[5] = molecular target: Follistatin (Homo sapiens) (UniProt P19883); experiment: follistatin binders on small-molecule microarrays, primary screen, biochemical, small-molecule microarray, 635/667 nm fluorescence (AID 1132); details: FST binding, 635 nm fluorescence, higher = more signal
Chain of Follistatin (Homo sapiens) (P19883 whole entry, looked up): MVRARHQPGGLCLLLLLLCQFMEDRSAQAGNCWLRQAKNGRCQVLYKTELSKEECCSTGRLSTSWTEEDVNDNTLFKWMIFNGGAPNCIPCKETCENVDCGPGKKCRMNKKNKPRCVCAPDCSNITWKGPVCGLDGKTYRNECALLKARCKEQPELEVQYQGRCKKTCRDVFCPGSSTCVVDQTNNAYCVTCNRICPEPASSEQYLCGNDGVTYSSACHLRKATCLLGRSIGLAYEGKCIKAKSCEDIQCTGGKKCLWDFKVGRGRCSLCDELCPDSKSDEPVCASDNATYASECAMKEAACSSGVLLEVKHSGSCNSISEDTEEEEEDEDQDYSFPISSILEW

[6] = molecular target: Fibroblast growth factor 2 (Homo sapiens) (UniProt P09038); experiment: FGF2 binders on small-molecule microarrays, primary screen, biochemical, small-molecule microarray, 635/667 nm fluorescence (AID 1133); details: small-molecule microarray binding, FGF2, fluorescence 635/667; higher = more signal
Chain of Fibroblast growth factor 2 (Homo sapiens) (P09038 whole entry, looked up): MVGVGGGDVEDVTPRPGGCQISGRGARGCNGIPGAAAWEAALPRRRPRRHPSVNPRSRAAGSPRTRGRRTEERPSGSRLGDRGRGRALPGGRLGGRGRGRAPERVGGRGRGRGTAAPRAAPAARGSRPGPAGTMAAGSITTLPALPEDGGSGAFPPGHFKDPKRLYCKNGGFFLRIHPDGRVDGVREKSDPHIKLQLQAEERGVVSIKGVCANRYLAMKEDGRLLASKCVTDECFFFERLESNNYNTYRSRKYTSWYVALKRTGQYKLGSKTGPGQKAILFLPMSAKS

[7] = mitochondrial membrane potential change in A549 cells, profiling panel, cell-based, JC-1 fluorescence, basal, 24 h, 100 nL (AID 1138); details: higher = more signal;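 note: A549 lung adenocarcinoma cells under basal conditions with no added stimulus; test concentration not given here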
Lefty1 = Lefty1 binders on small-molecule microarrays, primary screen, biochemical, small-molecule microarray, 635/667 nm fluorescence (AID 1139); details: small-molecule microarray binding, fluorescence 635/667; higher = more signal
[8] = test system: wheat germ agglutinin (Triticum aestivum), Alexa647-labelled; experiment: wheat germ agglutinin binders on compound microarrays, profiling panel, artefact control for SMM control-protein annotation, biochemical, small-molecule microarray, 635/667 nm fluorescence (AID 1140); details: WGA-A647 binding, 635 nm fluorescence, higher = more signal;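 note: score merges 667 nm feature emission with signal to noise over triplicate slides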
[9] = molecular target: Luciferin 4-monooxygenase (Photinus pyralis) (UniProt P08659); experiment: firefly luciferase enzyme inhibitors, primary screen, biochemical, luminescence, purified enzyme, 2006 set (AID 1141); details: SteadyGlo luminescence, 30 min, higher = more signal, called active from +8 up or from −8 down;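 note: cell-free assay with purified firefly luciferase at 100 ng per well in PBS; test concentration not given here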
Chain of Luciferin 4-monooxygenase (Photinus pyralis) (P08659 whole entry, looked up): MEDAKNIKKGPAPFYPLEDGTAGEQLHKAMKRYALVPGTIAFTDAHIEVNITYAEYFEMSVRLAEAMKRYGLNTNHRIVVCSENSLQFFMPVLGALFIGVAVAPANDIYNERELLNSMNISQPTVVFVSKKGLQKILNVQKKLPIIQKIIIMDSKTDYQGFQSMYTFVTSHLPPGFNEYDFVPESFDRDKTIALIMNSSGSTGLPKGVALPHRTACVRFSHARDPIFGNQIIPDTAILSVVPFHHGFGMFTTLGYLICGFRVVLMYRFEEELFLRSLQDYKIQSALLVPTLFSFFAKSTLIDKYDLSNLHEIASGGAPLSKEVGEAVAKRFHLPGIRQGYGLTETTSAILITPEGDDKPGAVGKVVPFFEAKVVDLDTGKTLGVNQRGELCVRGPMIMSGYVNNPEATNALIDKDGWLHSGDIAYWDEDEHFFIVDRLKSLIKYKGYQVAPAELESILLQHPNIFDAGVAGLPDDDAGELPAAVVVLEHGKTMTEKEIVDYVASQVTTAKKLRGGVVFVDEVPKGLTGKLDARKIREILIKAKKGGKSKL

[10] = test system: Wnt5a (protein binding on small-molecule microarray); experiment: Wnt5a binders on small-molecule microarray, primary screen, biophysical, 635/667 nm fluorescence (AID 1142); details: 635 nm fluorescence, higher = more signal;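 note: fluorescence read at 667 nm with signal to noise per printed feature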
[11] = cell viability in Huh7 cells, primary screen, cytotoxicity control for HCV replication inhibitor project, CellTiter-Glo luminescence, basal, 48 h (AID 1143); details: Huh7 HCV replicon, higher = more signal, called active from +8 up or from −8 down;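 note: Huh7 hepatoma cells carrying a hepatitis C replication reporter with no stimulus; test concentration not given here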
[12] = P. aeruginosa biofilm formation inhibitors, primary screen, PAO1 strain, BacTiter-Glo luminescence, LB-PBS (AID 1144); details: 12 h, higher = more signal
[13] = CREB reporter modulators without forskolin, primary screen, cell-based, PC12, CRE-LacZ reporter, unstimulated (AID 1145); details: no forskolin, luminescence, 4.5 h, higher = more signal, called active from +8 up or from −8 down
[14] = CREB reporter modulators under forskolin, primary screen, cell-based, PC12, CRE-LacZ reporter, forskolin-stimulated (AID 1146); details: luminescence, 4.5 h, higher = more signal, called active from +8 up or from −8 down;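 note: PC12 cells with 6xCRE LacZ reporter stimulated by forskolin 10 µM; beta-galactosidase reporter signal reflecting CREB driven transcription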
[15] = molecular target: Streptavidin (Streptomyces avidinii) (UniProt P22629); experiment: streptavidin binders on small-molecule microarray, primary screen, artefact control for SMM compound annotation, biophysical, 635/667 nm fluorescence (AID 1147); details: streptavidin binding, higher = more signal;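 note: signal reflects streptavidin binding to arrayed compounds as a control protein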
Chain of Streptavidin (Streptomyces avidinii) (P22629 whole entry, looked up): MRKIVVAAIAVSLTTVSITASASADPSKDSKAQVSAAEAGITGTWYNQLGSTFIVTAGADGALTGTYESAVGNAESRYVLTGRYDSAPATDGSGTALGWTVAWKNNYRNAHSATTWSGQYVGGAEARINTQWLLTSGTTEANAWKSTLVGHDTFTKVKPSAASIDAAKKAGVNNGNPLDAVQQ

[16] = small-molecule binders of probe aInhba, primary screen, biochemical, small-molecule microarray, 635/667 nm fluorescence (AID 1148); details: higher = more signal;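 note: score merges 667nm spot fluorescence with signal-to-noise for antibody binding to printed compounds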
Torsin-1A (Homo sapiens) [17] = molecular target: Torsin-1A (Homo sapiens) (UniProt O14656); experiment: torsin A binders from cell lysate, primary screen, small-molecule microarray, wild-type, 635/667 nm (AID 1149); details: COS7 hTOR1A-WT lysate, 635 nm fluorescence, higher = more signal
Chain of Torsin-1A (Homo sapiens) (O14656 whole entry, looked up): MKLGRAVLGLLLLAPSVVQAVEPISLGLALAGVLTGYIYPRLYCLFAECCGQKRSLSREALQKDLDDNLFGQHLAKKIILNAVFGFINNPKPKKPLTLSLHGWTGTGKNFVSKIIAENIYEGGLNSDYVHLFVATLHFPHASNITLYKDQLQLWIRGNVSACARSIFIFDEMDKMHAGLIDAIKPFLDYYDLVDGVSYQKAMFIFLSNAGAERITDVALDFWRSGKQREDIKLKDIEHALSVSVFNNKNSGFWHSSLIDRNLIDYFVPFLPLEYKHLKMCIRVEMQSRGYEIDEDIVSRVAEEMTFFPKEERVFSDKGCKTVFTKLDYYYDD

Torsin-1A (Homo sapiens) [18] = molecular target: Torsin-1A (Homo sapiens) (UniProt O14656); experiment: small-molecule binders of mutant TOR1A in lysate, primary screen, cell lysate, small-molecule microarray, COS7 lysate, 635/667 nm fluorescence (AID 1150); details: COS7 hTOR1A mutant lysate, 635 nm fluorescence, higher = more signal;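 note: score pools 667 nm emission and signal to noise measuring lysate protein binding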
[19] = test system: Sonic hedgehog protein (Shh); experiment: small-molecule binders of Shh protein, primary screen, biochemical, small-molecule microarray, 635/667 nm fluorescence (AID 1151); details: small-molecule microarray binding, 635 nm fluorescence; higher = more signal;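 note: Shh protein binding to compounds spotted on small-molecule microarray slides; score combines spot fluorescence intensity with signal-to-noise across triplicate slides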

SMILES | composite z-score [1] | composite z-score [2] | composite z-score [3] | composite z-score [4] | composite z-score [5] | composite z-score [6] | z-score [7] | composite z-score (Lefty1) | composite z-score [8] | z-score [9] | composite z-score [10] | z-score [11] | z-score [12] | z-score [13] | z-score [14] | composite z-score [15] | composite z-score [16] | composite z-score (Torsin-1A (Homo sapiens) [17]) | composite z-score (Torsin-1A (Homo sapiens) [18]) | composite z-score [19]
CC(C)C[C@@H]1NC(=O)[C@@H]2C[C@H](C(=O)NCCCCN(C)C)[C@H](c3ccc(O)cc3)N2C1=O | 2.74 | -0.494 | -0.462 | -0.838 | -0.21 | -0.0947 | -0.273 | -0.477 | -0.153 | 0.36 (inactive) | -0.341 | 0.446 (inactive) | -0.0311 (inactive) | -0.532 (inactive) | -0.0914 (inactive) | -0.466 | -0.0624 | 0.0266 | -0.271 | 0.273
Cc1cccc(/C=C/C=O)c1 | -0.109 | -0.115 | 0.0048 | 0.458 | 0.198 | -0.163 | 0.538 | -0.119 | 0.718 | -0.953 (inactive) | -0.0267 | 0.585 (inactive) | 0.16 (inactive) | 0.0924 (inactive) | -0.0647 (inactive) | 1.04 | -0.0963 | -0.782 | -0.295 | 0.0638
O=C1OCC=C[C@H]2OC34C=CCN(Cc5ccccc5)C(=O)[C@H]3N(CCCO)C(=O)[C@@H]4[C@@H]12 (stereo not given in full) | 2.26 | 0.374 | 1.14 | -0.827 | 0.397 | -0.56 | -0.63 | 1.12 | -0.0711 | -0.241 (inactive) | -0.312 | -2.33 (inactive) | -1.04 (inactive) | -0.899 (inactive) | -0.59 (inactive) | -0.707 | 0.222 | -0.667 | -0.239 | 1.44
CC1CC/C=C\[C@H]2OC34C=CCN(CCN5CCOCC5)C(=O)[C@H]3N(CCCCCO)C(=O)[C@@H]4C2C(=O)O1 (stereo not given in full) | -0.417 | -1.44 | -0.197 | -1.2 | -0.381 | -0.206 | -0.485 | -0.376 | -0.577 | -0.115 (inactive) | 0.06 | 0.362 (inactive) | 0.658 (inactive) | 0.0645 (inactive) | 0.259 (inactive) | -0.488 | -0.327 | -0.0591 | -0.352 | 0.322
CN1C(=O)C2C=CC(C(O)C=Cc3ccc([N+](=O)[O-])cc3)N(N3CCCCC3)C2C1=O (stereo not given) | 1.25 | 1.2 | 0.518 | 0.966 | 1.4 | 0.544 | 0.39 | 0.393 | 1.28 | -1.79 (inactive) | 1.32 | 0.795 (inactive) | 0.287 (inactive) | -0.519 (inactive) | 0.855 (inactive) | 2.09 | 1.22 | 0.704 | 0.451 | 0.909
COCC1C2CC[C@H]3C(OCc4ccc(F)cc4C(F)(F)F)OC[C@]4(C)[C@H]3C2=C(CN4C(=O)OC(C)(C)C)[C@H](C)C1COC (stereo not given in full) | 0.976 | 1.18 | 0.475 | 0.764 | 0.342 | -0.593 | 1.52 | -0.348 | 1.14 | 0.248 (inactive) | 0.33 | -1.84 (inactive) | 0.338 (inactive) | 0.0007 (inactive) | 0.172 (inactive) | 1.2 | 0.385 | 0.404 | 1.35 | -1.4
C=C[C@H](OC)[C@@H](OC(=O)Nc1ccc(SC)cc1)c1ccc(OCCO)cc1 | 3.12 | 1.22 | 0.39 | -0.332 | 0.236 | 0.453 | -1.56 | -0.444 | 0.833 | -1.94 (inactive) | 0.712 | -1.24 (inactive) | -1.2 (inactive) | 1.55 (inactive) | -0.648 (inactive) | -0.414 | -0.123 | 0.212 | 0.792 | 0.255
OCCCc1cc[n+](Cc2cccc(OC(F)(F)F)c2)cc1 | 1.62 | 1.01 | 0.917 | 0.315 | 1.18 | 0.58 | -0.672 | 0.714 | 0.889 | 1.14 (inactive) | 0.012 | -1.79 (inactive) | -0.781 (inactive) | -0.374 (inactive) | 1.69 (inactive) | 0.274 | -0.0538 | 1.03 | 1.59 | 1.82
CO[C@H]1O[C@H](CO)[C@@H](OC(=O)Nc2ccccc2-c2ccccc2)[C@H](OC(=O)Nc2ccccc2-c2ccccc2)[C@H]1OC(=O)Nc1ccccc1-c1ccccc1 | 2.54 | 1.27 | 0.464 | 1.02 | 1.3 | 1.63 | 0.147 | 0.644 | 0.745 | -1.35 (inactive) | 0.764 | -3.73 (inactive) | -0.587 (inactive) | 1.65 (inactive) | -0.823 (inactive) | 0.244 | 0.243 | 0.93 | 0.885 | 1.61
CC(C)(C)OC(=O)CC[C@@]1(C(=O)NCC(O)CO)N=C(c2ccc(OCCCO)cc2)O[C@@H]1c1ccccc1 (stereo not given in full) | 0.0885 | 0.913 | 0.415 | 0.681 | 0.392 | -0.691 | 0.477 | -0.0491 | 0.467 | -0.962 (inactive) | 0.0271 | 0.496 (inactive) | -1.15 (inactive) | 2.06 (inactive) | -0.904 (inactive) | -0.0256 | -0.0361 | 1.07 | 1.01 | -0.887

Source: PubChem BioAssay
